The nature of assay [1]: qHTS assay to identify small molecule antagonists of the thyroid receptor (TR) signaling pathway (AID 743065). Also: nearly all actives have a fitted effect of over 55% in size. Also: potency is read from the fitted curve at half-maximal effect. A digest of the protocol:
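GH3.TRE-Luc rat pituitary cells carrying two TR response elements driving luciferase were plated for 4 h, given compound plus 1 nM T3 (final), and incubated 23.5 h at 37 C. ONE-Glo luminescence measured reporter inhibition; CellTiter-Fluor fluorescence tracked cytotoxicity.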

Assay [2] has as its system thyroid hormone receptor (rat, GH3 cells). Kind of assay: qHTS assay to identify small molecule agonists of the thyroid receptor (TR) signaling pathway (AID 743066; calls by dose curve). A general note: In qHTS, concentration-response curves come from the screen itself.
A short description of assay [3]: qHTS assay to identify small molecule antagonists of the estrogen receptor alpha (ER-alpha) signaling pathway using the BG1 cell line - cell viability counter screen (AID 743081).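 Also: compound given together with 17beta-estradiol as the ER stimulus; nearly all actives have a fitted effect of over 45% in size.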 Also: potency is read from the fitted curve at half-maximal effect.
A further assay addresses Aromatase (Homo sapiens) (UniProt P11511). As to the kind of experiment: qHTS assay to identify aromatase inhibitors (AID 743083). Also: series mostly up to about 70 µM; nearly all actives have a fitted effect of over 55% in size.
A short description of assay [4]: qHTS assay to identify aromatase inhibitors - cell viability counter screen (AID 743084).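 Also: cells stimulated with testosterone during compound exposure; nearly all actives have a fitted effect of over 55% in size.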 Also: potency is read from the fitted curve at half-maximal effect.
Assay [5] has as its target Aryl hydrocarbon receptor (Homo sapiens) (UniProt P35869). Kind of assay: qHTS assay to identify small molecule that activate the aryl hydrocarbon receptor (AhR) signaling pathway (AID 743085). Also: nearly all actives have a fitted effect of over 15% in size. Also: potency is read from the fitted curve at half-maximal effect.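 As to activation: HG2L7.5c1 human HepG2 liver cells with stably integrated DRE-driven firefly reporter; series mostly up to about 70 µM.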 A digest of the protocol: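 AhR agonist activity is inferred from enhanced light output of a DRE-controlled firefly luciferase reporter in HepG2 cells, measured with ONE-Glo following 24 h treatment at 37C.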

Assay [6] concerns the target Peroxisome proliferator-activated receptor gamma (Homo sapiens) (UniProt P37231). As to the kind of experiment: qHTS assay to identify small molecule agonists of the peroxisome proliferator-activated receptor gamma (PPARg) signaling pathway (AID 743094; active = well fitted activation curve with a large enough effect in the signal ratio in the repeat runs, not every such curve was filed as active; the % refers to the signal ratio). A digest of the protocol:
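Following 5 h plating at 37C, PPARg-bla HEK293H cells receive compound or DMSO for 17 h; fluorescence intensity is recorded after LiveBLAzer B/G loading for 1 h at room temperature.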

For assay [7] the target is unchanged. As to the kind of experiment: qHTS assay to identify small molecule antagonists of the peroxisome proliferator-activated receptor gamma (PPARg) signaling pathway (AID 743191; calls by dose curve; also: series mostly up to about 63 µM; nearly all actives have a fitted effect of over 30% in size). The procedure, abridged: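 GeneBLAzer PPARg UAS-bla HEK293H cells carrying a UAS-driven beta-lactamase reporter were plated at 3000 cells/well, preincubated 5 h at 37C, then given compound for 17 h at 37C; LiveBLAzer B/G FRET substrate was read after 1 h at room temperature.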

A short description of assay [8]: qHTS assay to identify small molecule antagonists of the peroxisome proliferator-activated receptor gamma (PPARg) signaling pathway - cell viability counter screen (AID 743194). Also: nearly all actives have a fitted effect of over 55% in size. A digest of the protocol: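 PPARg-UAS-bla HEK293H cells were plated, rested 5 h at 37 C, then treated with compounds plus rosiglitazone (50 nM final) for 17 h at 37 C; viability was then read by CellTiter-Glo luminescence after 30 min at room temperature.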

Assay [9] in a line: qHTS assay for small molecule agonists of the antioxidant response element (ARE) signaling pathway (AID 743202; active = well fitted activation curve with a large enough effect in the signal ratio in the repeat runs, not every such curve was filed as active; the % refers to the signal ratio). The procedure, abridged:
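Compounds delivered in DMSO to ARE-bla HepG2 cells (2,000 cells/well, pre-incubated 5 h) and left 16 h at 37 C. LiveBLAzer B/G FRET substrate then added for 2 h at RT before fluorescence reading.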

The nature of assay [10]: qHTS assay for small molecule agonists of the antioxidant response element (ARE) signaling pathway - cell viability counter screen (AID 743203; calls by dose curve; also: nearly all actives have a fitted effect of over 55% in size; also: potency is read from the fitted curve at half-maximal effect). The procedure, abridged:
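Compounds in DMSO were pinned onto ARE-bla HepG2 cells plated 5 hrs earlier at 2,000 cells/well. Sixteen hours later at 37C/5% CO2, CellTiter-Glo was added and luminescence measured after 30 min at room temperature.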

Assay [11] in a line: qHTS assay for small molecule activators of the heat shock response signaling pathway - cell viability counter screen (AID 743209). Also: nearly all actives have a fitted effect of over 50% in size. A digest of the protocol:
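Counter screen for cytotoxicity in HeLa HSE-bla reporter cells. Treatment was 5 h at 37 C; viability was detected by luminescent ATP assay (CellTiter-Glo) in the same wells as the beta-lactamase read.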

Assay [12] can be described thus: qHTS assay for small molecule activators of the heat shock response signaling pathway (AID 743210; active = well fitted activation curve with a large enough effect in the signal ratio in the repeat runs, with a control signal flat, not every such curve was filed as active; the % refers to the signal ratio;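 also: HeLa cells with beta-lactamase reporter driven by heat shock elements; series mostly up to about 63 µM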). The procedure, abridged:
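Reporter gene assay: HeLa cells stably bearing an HSE-bla construct, compound treatment 5 h at 37 C, LiveBLAzer substrate 2.5 h at RT, fluorescence intensity.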

Assay [13] can be described thus: qHTS assay to identify small molecule agonists of the peroxisome proliferator-activated receptor delta (PPARd) signaling pathway - cell viability counter screen (AID 743211). Also: nearly all actives have a fitted effect of over 55% in size. A digest of the protocol: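 qHTS cell viability: PPARd-bla HEK293H; 17 h cpd, 37C; CellTiter-Glo, luminescence at 30 min RT.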
Assay [14] can be described thus: qHTS assay to identify small molecule antagonists of the estrogen receptor alpha (ER-alpha) signaling pathway - cell viability counter screen (AID 743074; calls by dose curve;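 also: HEK293 cells carrying ER-alpha-UAS-bla reporter stimulated with 17beta-estradiol; nearly all actives have a fitted effect of over 45% in size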; also: potency is read from the fitted curve at half-maximal effect).
Assay [15] is described as follows: qHTS assay to identify small molecule that activate the aryl hydrocarbon receptor (AhR) signaling pathway - cell viability counter screen (AID 743086).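 Also: HepG2 liver cells carrying the AhR DRE luciferase reporter; series mostly up to about 70 µM; nearly all actives have a fitted effect of over 45% in size.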 A digest of the protocol: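 HepG2-AhR-luc (HG2L7.5c1) cells, 4000/well, were preincubated 5 h at 37C, exposed to compound in qHTS format for 24 hr at 37C, then given CellTiter-Fluor for 30 min; viability was read as fluorescence in the reporter wells.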

Assay [16] concerns the target Estrogen receptor (Homo sapiens) (UniProt P03372). Kind of assay: qHTS assay to identify small molecule agonists of the estrogen receptor alpha (ER-alpha) signaling pathway (AID 743075; calls by dose curve;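 also: HEK293 GripTite cells with ER-alpha and UAS-driven beta-lactamase reporter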).
Assay [17] has the same target. Kind of assay: qHTS assay to identify small molecule agonists of the estrogen receptor alpha (ER-alpha) signaling pathway using the BG1 cell line (AID 743079). Also: nearly all actives have a fitted effect of over 20% in size.
Assay [18] can be described thus: qHTS assay to identify small molecule antagonists of the estrogen receptor alpha (ER-alpha) signaling pathway using the BG1 cell line (AID 743080; calls by dose curve;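 also: BG1 cells stimulated with 17beta-estradiol alongside compound; series mostly up to about 70 µM; nearly all actives have a fitted effect of over 25% in size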). The procedure, abridged: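 BG1-Luc-4E2 cells (endogenous full-length ER-alpha, stable 4×ERE-luciferase) were starved 5 days in phenol-red-free medium with 10% charcoal-stripped FBS, plated 24 h, then given compound plus 17beta-estradiol for 21.5 h at 37 C; ONE-Glo luminescence read after 30 min.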

For assay [19], the target named is Estrogen receptor (Homo sapiens) (UniProt P03372). As to the kind of experiment: qHTS assay to identify small molecule antagonists of the estrogen receptor alpha (ER-alpha) signaling pathway (AID 743069; active = well fitted curve in the direction sought with a large enough effect in the signal ratio in the repeat runs, not every such curve was filed as active; the % refers to the signal ratio). A digest of the protocol:
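Estradiol-stimulated ER-alpha-UAS-bla HEK293 cells, 18 hr compound exposure at 37C. LiveBLAzer B/G substrate, 2 hr RT, fluorescence read.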

Records with an inconclusive call do not appear. A number with no mark means an inactive call. Calls of active or inactive are those of the source. Unless noted, calls follow the shape of the dose curve; as a rule, active = well fitted curve in the direction sought with a large enough effect in the repeat runs; inconclusive = weak or mixed curves; inactive = no such curve, though single readings can be large; an effect the other way counts as inactive or inconclusive.

16 compounds from PubChem BioAssay (Tox21) can be followed below.

Aryl hydrocarbon receptor (Homo sapiens), sequence (P35869 whole entry, looked up): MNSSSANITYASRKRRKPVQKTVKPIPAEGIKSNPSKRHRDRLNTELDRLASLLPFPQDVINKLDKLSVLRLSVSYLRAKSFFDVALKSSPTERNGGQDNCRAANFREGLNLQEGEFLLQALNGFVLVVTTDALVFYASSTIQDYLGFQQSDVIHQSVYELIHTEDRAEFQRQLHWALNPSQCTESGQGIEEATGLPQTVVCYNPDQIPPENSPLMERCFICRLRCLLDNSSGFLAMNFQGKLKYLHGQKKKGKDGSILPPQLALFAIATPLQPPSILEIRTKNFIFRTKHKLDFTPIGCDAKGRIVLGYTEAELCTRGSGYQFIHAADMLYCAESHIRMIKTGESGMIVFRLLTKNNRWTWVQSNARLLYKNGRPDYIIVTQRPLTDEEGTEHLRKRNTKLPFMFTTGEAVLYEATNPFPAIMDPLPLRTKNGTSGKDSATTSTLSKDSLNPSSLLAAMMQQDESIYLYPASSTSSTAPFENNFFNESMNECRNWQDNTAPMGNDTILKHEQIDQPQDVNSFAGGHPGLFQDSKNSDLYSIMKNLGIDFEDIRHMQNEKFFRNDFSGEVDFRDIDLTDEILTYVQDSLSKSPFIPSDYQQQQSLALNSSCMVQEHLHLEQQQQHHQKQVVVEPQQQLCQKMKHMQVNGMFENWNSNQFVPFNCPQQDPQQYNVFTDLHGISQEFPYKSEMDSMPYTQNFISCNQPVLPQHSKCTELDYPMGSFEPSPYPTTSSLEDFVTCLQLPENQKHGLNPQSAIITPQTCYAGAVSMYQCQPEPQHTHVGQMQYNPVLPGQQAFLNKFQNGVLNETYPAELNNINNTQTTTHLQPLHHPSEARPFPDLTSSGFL
Peroxisome proliferator-activated receptor gamma (Homo sapiens), sequence (P37231 whole entry, looked up): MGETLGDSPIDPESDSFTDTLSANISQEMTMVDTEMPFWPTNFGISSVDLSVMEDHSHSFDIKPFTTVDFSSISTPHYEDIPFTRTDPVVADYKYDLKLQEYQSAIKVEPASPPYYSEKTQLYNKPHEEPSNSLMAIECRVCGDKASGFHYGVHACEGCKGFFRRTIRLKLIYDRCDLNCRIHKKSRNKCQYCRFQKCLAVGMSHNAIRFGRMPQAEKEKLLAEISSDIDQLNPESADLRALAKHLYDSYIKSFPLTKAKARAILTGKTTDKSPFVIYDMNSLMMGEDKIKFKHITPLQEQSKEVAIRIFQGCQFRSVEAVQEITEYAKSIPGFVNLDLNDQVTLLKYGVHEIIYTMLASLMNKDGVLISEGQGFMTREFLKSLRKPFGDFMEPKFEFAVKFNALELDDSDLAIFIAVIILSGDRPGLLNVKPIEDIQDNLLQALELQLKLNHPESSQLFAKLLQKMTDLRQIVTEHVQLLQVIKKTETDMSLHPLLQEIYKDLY
Estrogen receptor (Homo sapiens), sequence (P03372 whole entry, looked up): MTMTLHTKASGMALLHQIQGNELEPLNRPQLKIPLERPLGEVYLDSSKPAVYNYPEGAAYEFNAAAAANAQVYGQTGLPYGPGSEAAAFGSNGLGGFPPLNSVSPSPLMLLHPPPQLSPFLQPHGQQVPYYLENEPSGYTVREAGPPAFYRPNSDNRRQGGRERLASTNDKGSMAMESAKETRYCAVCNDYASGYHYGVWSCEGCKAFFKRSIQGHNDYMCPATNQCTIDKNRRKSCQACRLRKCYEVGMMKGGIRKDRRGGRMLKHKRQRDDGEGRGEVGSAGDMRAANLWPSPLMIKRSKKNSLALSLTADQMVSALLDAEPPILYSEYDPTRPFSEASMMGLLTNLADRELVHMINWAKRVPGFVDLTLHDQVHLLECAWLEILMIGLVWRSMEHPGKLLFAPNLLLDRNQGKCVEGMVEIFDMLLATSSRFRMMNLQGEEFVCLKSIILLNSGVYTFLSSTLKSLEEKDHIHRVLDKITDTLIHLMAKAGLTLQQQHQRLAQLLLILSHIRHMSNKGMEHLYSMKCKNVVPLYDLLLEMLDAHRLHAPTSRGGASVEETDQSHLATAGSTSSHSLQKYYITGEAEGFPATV
Aromatase (Homo sapiens), sequence (P11511 whole entry, looked up): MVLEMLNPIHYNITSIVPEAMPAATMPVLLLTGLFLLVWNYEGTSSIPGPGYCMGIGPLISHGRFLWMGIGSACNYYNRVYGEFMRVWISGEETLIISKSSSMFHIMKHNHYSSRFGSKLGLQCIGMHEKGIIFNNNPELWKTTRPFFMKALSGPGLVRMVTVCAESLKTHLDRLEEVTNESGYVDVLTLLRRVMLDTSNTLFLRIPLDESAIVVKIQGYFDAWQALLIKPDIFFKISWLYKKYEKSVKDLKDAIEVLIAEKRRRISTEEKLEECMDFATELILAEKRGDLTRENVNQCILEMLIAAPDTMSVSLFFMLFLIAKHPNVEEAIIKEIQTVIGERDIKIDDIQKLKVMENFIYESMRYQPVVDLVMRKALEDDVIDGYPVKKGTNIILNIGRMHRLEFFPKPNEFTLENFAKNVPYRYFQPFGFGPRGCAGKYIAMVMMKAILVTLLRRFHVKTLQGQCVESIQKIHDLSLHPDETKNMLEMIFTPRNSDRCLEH

In the case of `O=[N+]([O-])c1nccn1CO[C@@H](CO)[C@H](O)CO`, the Potency entry (in assay [1]; in assay [3]; in the assay with Aromatase (Homo sapiens); in assay [4]; in assay [5]; in [6]) was “inactive” each time. Moreover, the Potency entry in [7], in assay [8], in assay [9], in assay [10], in [12] and in assay [13] was “inactive” in each case. Moreover, the result in assay [2] and in assay [11] was inactive.
Regarding `Cn1cnc2c(F)c(Nc3ccc(Br)cc3Cl)c(C(=O)NOCCO)cc21`, the compound was classed as inactive in [2], in [15] and in assay [11]. The Potency entry (in assay [14]; in assay [3]; with Aromatase (Homo sapiens); in [4]; in [6]; in assay [7]) was “inactive” in each case. The Potency result in [8], in assay [10], in assay [12] and in assay [13] was “inactive” in each case.
In the case of `O=C1CCN(c2ccccc2)N1`, the compound was called inactive in assay [2], in assay [16], in assay [18], in assay [15] and in assay [11]. The Potency result (in [14]; in assay [17]; in [3]; with Aromatase (Homo sapiens); in assay [4]; in [8]) was “inactive” in each case. Besides, the Potency entry in assay [9], in assay [10] and in assay [13] was “inactive” each time.
Turning to `CN(C)CCOc1ccccc1Cc1ccccc1`, the compound was classed as inactive in assay [2], in assay [15] and in assay [11]. The Potency entry (in [14]; with Aromatase (Homo sapiens); in assay [4]; in [5]; in assay [6]; in [7]) was “inactive” throughout. Further, the Potency result in [8], in assay [9], in [10], in assay [12] and in [13] was “inactive” in each case. Further, in [3], the Potency is 2.37 µM (active).
As to `Oc1ccccc1C=NCc1ccccc1`, the result in [2], in [15] and in assay [11] was inactive. For the same compound, the Potency entry (in [14]; in assay [3]; in the assay with Aromatase (Homo sapiens); in [4]; in assay [6]; in assay [7]) was “inactive” throughout. In addition, the Potency result in assay [8], in [9], in assay [10], in [12] and in assay [13] was “inactive” each time.
With `Nc1ccc(Oc2ccc(N)c(N)c2)cc1`, the compound was called inactive in assay [2], in assay [16] and in [11]. Moreover, the Potency result in [14], in assay [3], in assay [4], in assay [6], in assay [8] and in assay [10] was “inactive” in each case. Also, the Potency entry in [13] was “inactive”. Further, the Potency in assay [5] is 1.54 µM (active).
For `CCOC(=O)COc1ccc2c(c1)CC(NCC(O)c1cccc(Cl)c1)CC2` (stereo not given), the values for the Potency in assay [1], in assay [4] and in assay [10] were 48.9 µM (active), 21.9 µM (active) and 48.9 µM (active), respectively. In addition, the Potency result in [19], in [17], in assay [3], in assay [6] and in assay [7] was “inactive” each time. For the same compound, the outcome in assay [16] and in assay [11] was inactive.
As to `CCCCNc1ccc(C(=O)OCCN(CC)CC)cc1`, the compound was classed as inactive in assay [2], in assay [16], in assay [18], in assay [15] and in [11]. Also, the Potency entry (in assay [19]; in assay [17]; with Aromatase (Homo sapiens); in [4]; in assay [6]; in assay [7]) was “inactive” in each case. The Potency result in assay [8], in assay [10], in [12] and in assay [13] was “inactive” each time.
For the compound `C[C@@H]1CN(c2c(F)c(F)c3c(=O)c(C(=O)O)cn(C4CC4)c3c2F)C[C@H](C)N1`, the outcome in [2], in [16], in assay [18], in assay [15] and in assay [11] was inactive. Further, the Potency result (in assay [19]; in [14]; in [17]; in assay [3]; with Aromatase (Homo sapiens); in assay [4]) was “inactive” in each case. For the same compound, the Potency result in [5], in [6], in assay [7], in assay [8], in [10] and in assay [12] was “inactive” each time. Moreover, in assay [13], the Potency entry was “inactive”.
Regarding `CCC1(C)NC(=O)NC1=O` (stereo not given), the Potency result (in assay [1]; in [3]; with Aromatase (Homo sapiens); in assay [4]; in [5]; in assay [6]) was “inactive” in each case. The Potency result in assay [7], in assay [8], in assay [9], in assay [10] and in assay [13] was “inactive” throughout. The call in assay [2], in [15] and in assay [11] was inactive.
For `CCOc1ccc(NS(=O)(=O)c2ccc(N)cc2)nn1`, the Potency entry in assay [1], in assay [8], in [9], in [10], in [12] and in assay [13] was “inactive” throughout. Also, the compound was classed as inactive in [2] and in assay [15].
With `CCN(CCCc1ccccc1)CCCc1ccccc1`, the call in assay [2], in [16], in assay [18], in [15] and in [11] was inactive. The Potency result (in assay [19]; in assay [14]; in assay [17]; in [3]; with Aromatase (Homo sapiens); in assay [4]) was “inactive” throughout. Further, the Potency entry in assay [6], in assay [10], in [12] and in [13] was “inactive” throughout.
With `CCN(CC)CCOc1ccc(Cc2ccccc2)cc1`, the results for the Potency in assay [1], in [14] and in assay [3] were 10.6 µM (active), 26.8 µM (active) and 29.8 µM (active), respectively. The Potency result (with Aromatase (Homo sapiens); in assay [4]; in assay [6]; in [7]; in assay [8]; in assay [10]) was “inactive” each time. Moreover, the Potency result in assay [12] was “inactive”. Further, the compound was called inactive in assay [11].
As to `O=c1[nH]c(=O)n([C@H]2C[C@H](O)[C@@H](CO)O2)cc1C(F)(F)F`, the compound was classed as inactive in assay [2], in assay [16], in assay [18], in assay [15] and in assay [11]. Also, the Potency entry (in assay [14]; in assay [3]; with Aromatase (Homo sapiens); in [4]; in [5]; in assay [8]) was “inactive” each time. Also, the Potency result in assay [10] and in [13] was “inactive” throughout.
For the compound `CN(CCCN1c2ccccc2CCc2ccccc21)CC(=O)c1ccc(Cl)cc1`, the Potency in [1] was 26.6 µM (active). Further, the Potency result (in [19]; in [14]; in assay [17]; in assay [3]; in the assay with Aromatase (Homo sapiens); in [4]) was “inactive” each time. In addition, the Potency entry in assay [7], in [8] and in assay [10] was “inactive” each time. In addition, the compound was called inactive in [16] and in assay [18].
`COc1ccc2nc(NC(=O)Nc3ccccc3)sc2c1`: the compound was classed as inactive in assay [2], in [15] and in assay [11]. For the same compound, the Potency entry (in assay [14]; in assay [3]; in the assay with Aromatase (Homo sapiens); in [4]; in assay [6]; in assay [7]) was “inactive” each time. For the same compound, the Potency entry in [8], in assay [10] and in [13] was “inactive” throughout. Besides, the Potency in assay [5] was 10.6 µM (active).
